# Compound activity deposited in PubChem by several laboratories.
# This is a sample that favours compounds with a hit; in the whole collection about 1.8% have one here.
# PKD1 inh = inhibitors of human PKD1 kinase, biochemical, fluorescence polarization; Serine/threonine-protein kinase D1 (Homo sapiens), Q15139; PKD1 kinase fluorescence polarization assay; inhibition, % (concentration not given with the values); 200,000 compounds, 0.056% hits
# VLA-4 inh = inhibition in human VLA-4 binding assay, primary screen, VLA-4 allosteric modulator project, MLPCN library, flow cytometry, VLA-4 expressing cells; inhibition, % (about 7 µM as worked out from the volumes in the protocol); AID 2557, 2010; 330,000 compounds, 0.2% hits; Integrin alpha-4 (Homo sapiens), P13612; ligand binding flow cytometry
# HDAC3 inh = HDAC3 deacetylase inhibitors, primary screen, biochemical, fluorescence, cell-free homogeneous; recombinant HDAC3, fluorogenic peptide/trypsin coupled; 320,000 compounds, 0.15% hits; Histone deacetylase 3 (Homo sapiens), O15379; AID 2718, 2010; inhibition, % at 8.3 µM; in the data active = inhibition above about 26%, passing the limit was not always enough; inconclusive = no clear call, values can overlap the other calls
# Pemphigus Ab inh = inhibitors of pemphigus antibody binding to DSG3, primary screen, biochemical, bead-based, flow cytometry, scFv-GFP; Desmoglein-3 (Homo sapiens), P32926; DSG3-coupled beads, scFv-anti-DSG3-GFP binding; stronger effect = lower value; binding (percent of control), % at 10 µM; 310,000 compounds, 0.48% hits; AID 588358, 2011;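 active = binding more than 3 SD below its plate's average and above zero; inconclusive = below that plate limit but binding exactly zero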
# LANA-H2B inh = blockers of LANA interaction with H2A/H2B – biochemical, FP readout, HTS, primary screen. inhibition, % (concentration not given with the values). AID 2629, 2010. Protein LANA1 (Human herpesvirus 8 type P (isolate GK18)), Q9QR71. cell-free LANA-H2A/H2B peptide, fluorescence polarization. 320,000 compounds, 0.6% hits; in the data active = inhibition mostly above about 10%, no sharp cut-off; inactive = mostly below about 6.7%
# GRK2 aptamer HTS = compounds blocking aptamer binding on GRK2 – biochemical, human GRK2, bead flow cytometry, HTS, primary screen. AID 488847, 2010. 330,000 compounds, 0.59% hits. inhibition of aptamer binding, % at 10 µM. FAM-aptamer displacement from GRK2;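 active = inhibition of aptamer binding above 40%, roughly 3 SD of noise, on plates passing a quality check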;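 also: median bead fluorescence of bound FAM aptamer so fluorescent compounds give negative values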
# The depositor's hits bear a star; ? = inconclusive; nt = not tested or not shown; ! = not confirmed by another sample. Rule as the data show it, unless noted: active = inhibition above about 50%; inactive = the rest.
SMILES,PKD1 inh,VLA-4 inh,HDAC3 inh,Pemphigus Ab inh,LANA-H2B inh,GRK2 aptamer HTS
Cc1ccc(C)c(NC(=S)N2CCC(NC(=O)C3CCCCC3)CC2)c1,nt,8,5,94,0,0
CCN(CC)S(=O)(=O)c1ccc(N2CC(C(=O)NCCC3=CCCCC3)CC2=O)cc1 (centres undefined),nt,6,4,nt,0,5
Cc1ccccc1CS(=O)(=O)c1nnc([C@H](CC(C)C)NC(=O)OC(C)(C)C)o1,-5,27,38*,102,-4,0
Cc1ccc(C(=O)NCC(=O)OCC(=O)c2ccc3c(c2)NC(=O)CO3)cc1,-3,13,0,101,0,0
COc1ccccc1N1CCN(C(=O)c2ccco2)CC1,nt,13,-8,96,17*,0
Cc1cc(C(C)(C)C)cc(C)c1CCNC(=O)c1c(C)noc1C,nt,nt,nt,100,nt,nt
O=C1Cn2c(nc3ccccc32)N1c1cccc(C(F)(F)F)c1,-6,8,-2,104,15*,4
O=C(NCC1CCCO1)NC1CCCCC1 (centres undefined),-5,20,-5,nt,10,2
COc1ccc(N2CCN(C(=O)NCc3ccc(OC)c(Cl)c3)CC2)cc1,1,15,?,44*,1,4
Cc1cc(=O)oc2cc(OCC(=O)N3CCOCC3)c(Cl)cc12,nt,19,-35,107,6,0
Cc1ccccc1NC(=O)Cc1nc(COC(=O)c2cc([N+](=O)[O-])ccc2N)cs1,nt,-7,5,nt,0,55*
COc1ccc(C(=O)OCCNC(=O)c2ccncc2)cc1OC,1,-2,nt,91,nt,0
Cc1ccc(NC(=O)CN(C)C2CCCCC2)cc1Cl,nt,-7,-3,118,5,0
COC(=O)c1ccc(C(=O)OC)c(NC(=O)C2CCCO2)c1 (centres undefined),nt,-1,6,110,16*,2
Cc1ccc(C2CC(=O)N3CN(Cc4ccco4)CSC3=C2C#N)cc1 (centres undefined),-8,-17,?,100,4,0
COc1ccccc1CC(=O)NNC(=O)CN(C)S(=O)(=O)c1ccc(Cl)cc1,nt,1,nt,107,nt,1
CCOC(=O)C1=C[C@]2(CC)CCCN3CCc4c(n1c1ccccc41)[C@@H]32,-10,12,-3,75*,19*!,3
c1ccc(-c2ccccc2OCCCN2CCCCCC2)cc1,-3,2,2,97,84*,0
C=CCOc1ccc(C[C@H](N)C(=O)NC[C@H]2O[C@@H](n3cnc4c(N)ncnc43)[C@H](O)[C@@H]2O)cc1,nt,nt,nt,98,nt,43*
Cc1ccc(OCC(=O)N(C)CC(=O)Nc2ccc(Cl)c(C(F)(F)F)c2)c([N+](=O)[O-])n1,nt,6,10,97,105*,0
O=C(Nc1ccccc1-c1ccccc1)c1cccc(C(F)(F)F)c1,-6,14,-5,88,-1,0
COC(=O)c1ccc(NS(=O)(=O)c2ccc3c(c2)oc(=O)n3C)cc1,-8,7,15,92*,2,3
COc1ccc(NC(=O)COC(=O)c2cc3c(s2)CCC3)cc1,nt,4,1,101,-15,43*
CCNc1nc(=S)nc(NCc2ccccc2)[nH]1,-6,-2,4,nt,0,0
O=C(Oc1cccc(-n2cnnn2)c1)c1ccco1,6,8,32*,117,-3,1
SMILES,PKD1 inh,VLA-4 inh,HDAC3 inh,Pemphigus Ab inh,LANA-H2B inh,GRK2 aptamer HTS
CCn1c(SCC(=O)OCc2ccccc2)nc2c1c(=O)n(C)c(=O)n2C,9,-1,32*,103,-2,3
CC(OC(=O)C1CCC1)C(=O)Nc1cc(Cl)cc(Cl)c1 (centres undefined),nt,-8,4,99,-1,4
CCN(CC(=O)Nc1ccc(NC(C)=O)cc1)C(=O)/C=C/c1ccco1,nt,9,5,111,3,10
C=C(C)C(=O)OC1(C(F)(F)F)Oc2cc(C)ccc2NC1=O (centres undefined),-2,3,29*,103,1,3
COc1cc(/C=N/NC(=O)Cc2nnc(N)s2)cc(OC)c1OC,nt,5,0,116,-5,0
c1ccc(CSc2ccc(-c3ccc4c(c3)OCO4)nn2)cc1,-8,-10,3,1.2*,6,1
CSCC[C@H](N)C(=O)N1CCC(C(=O)N[C@H](C)C(=O)Nc2ccc(C(C)C)cc2)CC1,nt,6,-4,123,-1,0
CCOc1cc(/C=N/NC(N)=O)ccc1OC(=O)c1ccc(C)cc1,-5,8,0,nt,1,3
Nc1nc(N)c(Cc2ccc(Cl)cc2Cl)c(N)n1,-2,6,2,74,32*,0
O=C(Cc1ccc(O)cc1)NC1CCCCCC1,nt,7,-3,nt,2,0
C=CCN(C(=O)CSC1=NC(=O)CN1C(C)=O)c1nc(C)c(-c2ccccc2)s1,2,-17,68*,84,3,2
CCc1ccccc1NC(=O)C1CCCN1S(=O)(=O)c1ccc2c(c1)n(C)c(=O)c(=O)n2C (centres undefined),nt,7,1,100,-3,0
O=C(CCCCCN1C(=O)c2cccc3cccc(c23)C1=O)NCCO,0,-9,-10,73*,5,0
Cc1ncc([N+](=O)[O-])n1CC(=O)Nc1cc(Cl)ccc1Cl,nt,10,-2,106,-1,1
C/C(=N\Nc1nc2ccccc2nc1C)c1ccccc1O,nt,1,2,78*,1,2
O=C(O)[C@H](Cc1ccccc1)NC(=O)N1CCC(Cc2ccccc2)CC1,nt,3,1,102,18*,1
CCn1c(CNC(=O)C(C)(C)C)nc2ccccc21,-16,-9,0,108,2,0
COC(=O)c1c(NC(NC(C)=O)C(Cl)(Cl)Cl)sc2c1CCCC2 (centres undefined),9,-4,6,97,4,2
CCc1ccc(CNc2ccc3c(c2)ncn3CC)cc1,nt,2,0,100,6,11
Nc1ncnc2c1ncn2[C@@H]1O[C@H](CNCC(O)CO)[C@@H](O)[C@H]1O (some centres undefined),nt,nt,nt,94,nt,38
O=C(N/N=C/c1cc(Cl)c(O)c(Cl)c1)c1cc2c(ccc3ccccc32)o1,nt,3,-1,114,-2,5
Nc1ccc2c(c1)C(=O)C(=O)c1ccccc1-2,4,-2,-2,95,4,26
O=C(C1=C(O)C(=O)N(CCN2CCOCC2)C1c1ccc(F)cc1)c1cc2ccccc2o1 (centres undefined),nt,-9,-2,97,-7,4
